According to PubChem BioAssay (NCI):
About 79,000 compounds went through this panel and 15% of them were active in at least one assay; those are over-represented in the sample as a whole. Cut-off read from the data, not from the text of the source: active = growth inhibition above about 70%; inactive = the rest.

Tests used:
[1] = NCI Yeast Anticancer Drug Screen. Data for the rad52 strain (AID 147);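 note: 0% = growth of vehicle-treated control cultures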; conditions: S. cerevisiae rad52 mutant growth inhibition, active compounds read high
Method in brief: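 The repair-mutant yeast strain was incubated with compounds, then growth was read and inhibition derived relative to vehicle.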

[2] = NCI Yeast Anticancer Drug Screen. Data for the wt1 strain (AID 149);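 note: 0% = growth of vehicle-treated wt1 cultures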; conditions: S. cerevisiae wt1 strain (SPY 50644) growth inhibition, active compounds read high
Method in brief: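 The wt1 strain was treated with compounds, and growth was compared with vehicle-treated cultures to give inhibition.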

[3] = NCI Yeast Anticancer Drug Screen. Data for the rad50EPP+ strain (AID 151);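 note: 0% = growth of vehicle-treated control cultures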; conditions: S. cerevisiae rad50 mutant strain, active compounds read high
Method in brief: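 Vehicle-normalised growth inhibition; rad50EPP+ yeast strain, altered in DNA damage repair, compound-treated.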

[4] = NCI Yeast Anticancer Drug Screen. Data for the mgt1 strain (AID 153); conditions: S. cerevisiae mgt1 mutant growth inhibition, active compounds read high
Method in brief: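 Vehicle-normalized growth inhibition is determined in mgt1 yeast, a strain selected for a defined alteration in DNA repair or cell cycle control.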

[5] = NCI Yeast Anticancer Drug Screen. Data for the rad50 strain (AID 155);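 note: 0% = growth of vehicle-only cultures of the same strain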; conditions: S. cerevisiae rad50 strain growth inhibition, active compounds read high
Method in brief: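 Cells are treated with compound, grown, and their growth is then scored against vehicle-only cultures of the same repair-deficient yeast strain.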

[6] = NCI Yeast Anticancer Drug Screen. Data for the mec2-1 strain (AID 157); conditions: S. cerevisiae mec2-1 strain, active compounds read high
Method in brief: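 Mutant yeast (mec2-1) grown with compound; growth inhibition relative to vehicle control reported.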

[7] = NCI Yeast Anticancer Drug Screen. Data for the rad14 strain (AID 159);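 note: 0% = growth of vehicle-treated control cultures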; conditions: S. cerevisiae rad14 strain growth inhibition, active compounds read high
Method in brief: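 Readout: yeast growth inhibition, referenced to vehicle-only cultures. Strain bears a defined alteration in DNA damage repair.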

[8] = NCI Yeast Anticancer Drug Screen. Data for the sgs1 mgt1 strain (AID 161);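 note: 0% = growth of cultures given vehicle only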; conditions: S. cerevisiae sgs1 mgt1 strain, active compounds read high
Method in brief: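 Compounds are added to genetically altered yeast, and growth is compared with cultures given vehicle alone to give percent inhibition.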

[9] = NCI Yeast Anticancer Drug Screen. Data for the CLN2oe strain (AID 163);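 note: 0% = growth of vehicle-only control cultures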; conditions: S. cerevisiae CLN2oe strain, active compounds read high
Method in brief: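 Compounds are applied to yeast harbouring a defined cell-cycle control change; reduced growth compared with vehicle-treated controls gives the value.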

[10] = NCI Yeast Anticancer Drug Screen. Data for the cln2 rad14 strain (AID 165);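 note: 0% = growth equal to vehicle treated cultures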; conditions: S. cerevisiae cln2 rad14 strain, active compounds read high
Method in brief: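 Readout is yeast growth inhibition versus vehicle-treated controls, using a strain with cln2 and rad14 alterations exposed to compound.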

[11] = NCI Yeast Anticancer Drug Screen. Data for the bub3 strain (AID 167); conditions: S. cerevisiae bub3 mutant strain, active compounds read high
Method in brief: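 Part of a panel of yeast mutants defective in DNA damage repair or cell cycle regulation. Each strain is grown with compound, and inhibition is calculated relative to solvent-treated cultures.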

[12] = NCI Yeast Anticancer Drug Screen. Data for the wt2 strain (AID 169);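 note: 0% = growth of vehicle-treated yeast cultures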; conditions: S. cerevisiae wt2 strain growth inhibition, active compounds read high
Method in brief: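 Against vehicle-treated controls, the growth of yeast exposed to each compound was compared, and the inhibition was recorded.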

[13] = NCI Yeast Anticancer Drug Screen. Data for the mlh1 strain (AID 171);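 note: 0% = growth of vehicle-treated control cultures of the same strain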; conditions: S. cerevisiae mlh1 strain growth inhibition, active compounds read high
Method in brief: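 Measured: yeast growth. Reference: vehicle-treated controls. Organism: strain with a defined alteration affecting DNA damage repair or cell cycle control, treated with compound.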

[14] = NCI Yeast Anticancer Drug Screen. Data for the sgs1 strain (AID 173);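 note: 0% = growth of vehicle-only control cultures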; conditions: S. cerevisiae sgs1 mutant, active compounds read high
Method in brief: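 Each compound was added to cultures of the altered yeast strain. Growth was recorded, and inhibition was derived by comparison with vehicle controls.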

[15] = NCI Yeast Anticancer Drug Screen. Data for the mlh1 rad18 strain (AID 175); conditions: S. cerevisiae mlh1 rad18 strain growth inhibition, active compounds read high
Method in brief: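 Genetically defined yeast (DNA repair-deficient) exposed to compounds; growth inhibition determined relative to vehicle.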

[16] = NCI Yeast Anticancer Drug Screen. Data for the rad18 strain (AID 177); conditions: S. cerevisiae rad18 mutant growth inhibition, active compounds read high
Method in brief: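 Vehicle-treated cultures served as the baseline for scoring compound-induced growth inhibition in DNA-repair-mutant yeast.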

[17] = at 5.0 µM (retest, dose inferred, filed as 0.5)
[18] = at 50.0 µM (retest, dose inferred, filed as 5.0)

Measured: growth inhibition

CC(=O)OCC1OC2OC(=O)NC2C(OC(C)=O)C1OC(C)=O (stereo unspecified)
inactive: [1]; at 1.2 µM -3% | [1]; at 3.7 µM -1% | [1]; at 11.0 µM 0% | [1]; at 33.0 µM 1% | [1]; at 100.0 µM -3% | [2]; at 1.2 µM -3% | [2]; at 3.7 µM -3% | [2]; at 11.0 µM -2% | [2]; at 33.0 µM -2% | [2]; at 100.0 µM -1% | [3]; at 1.2 µM -4% | [3]; at 3.7 µM 0% | [3]; at 11.0 µM -1% | [3]; at 33.0 µM -5% | [3]; at 100.0 µM -8% | [4]; at 1.2 µM -1% | [4]; at 3.7 µM -1% | [4]; at 11.0 µM 1% | [4]; at 33.0 µM -4% | [4]; at 100.0 µM -35% | [5]; at 1.2 µM -5% | [5]; at 3.7 µM -1% | [5]; [17] 5% | [5]; at 11.0 µM 0% | [5]; at 33.0 µM -1% | [5]; [18] -1% | [5]; at 50.0 µM 5.15% | [5]; at 100.0 µM 0% | [6]; at 1.2 µM -2% | [6]; at 3.7 µM -2% | [6]; [17] -7% | [6]; at 11.0 µM -1% | [6]; at 33.0 µM -1% | [6]; [18] 3% | [6]; at 50.0 µM 10.9% | [6]; at 100.0 µM 0% | [7]; at 1.2 µM -2% | [7]; at 3.7 µM -1% | [7]; at 11.0 µM -3% | [7]; at 33.0 µM 2% | [7]; at 100.0 µM 2% | [8]; [17] 2% | [8]; [18] 15% | [8]; at 50.0 µM -17.1% | [9]; at 1.2 µM -3% | [9]; at 3.7 µM 2% | [9]; at 11.0 µM -1% | [9]; at 33.0 µM -4% | [9]; at 100.0 µM 0% | [10]; [17] -21% | [10]; [18] 44% | [10]; at 50.0 µM -15.3% | [11]; at 1.2 µM 13% | [11]; at 3.7 µM 2% | [11]; [17] 3% | [11]; at 11.0 µM -2% | [11]; at 33.0 µM 1% | [11]; [18] 3% | [11]; at 50.0 µM -9.2% | [11]; at 100.0 µM -4% | [12]; at 1.2 µM -3% | [12]; at 3.7 µM -3% | [12]; at 11.0 µM -3% | [12]; at 33.0 µM -4% | [12]; at 100.0 µM -1% | [13]; at 1.2 µM -2% | [13]; at 3.7 µM -3% | [13]; at 11.0 µM -2% | [13]; at 33.0 µM -1% | [13]; at 100.0 µM 0% | [14]; at 1.2 µM -3% | [14]; at 3.7 µM -3% | [14]; at 11.0 µM -2% | [14]; at 33.0 µM -1% | [14]; at 100.0 µM 0% | [15]; [17] -9% | [15]; [18] 5% | [15]; at 50.0 µM -7.3% | [16]; at 1.2 µM -3% | [16]; at 3.7 µM -1% | [16]; at 11.0 µM 0% | [16]; at 33.0 µM -3% | [16]; at 100.0 µM -2%

O=C1c2ccccc2C(=O)c2cc(CCl)ccc21
inactive: [1]; at 1.2 µM 4% | [1]; at 3.7 µM 12% | [1]; at 11.0 µM 17% | [1]; at 33.0 µM 21% | [1]; at 100.0 µM 20% | [2]; at 1.2 µM 1% | [2]; at 3.7 µM 6% | [2]; at 11.0 µM 3% | [2]; at 33.0 µM 7% | [2]; at 100.0 µM 10% | [3]; at 1.2 µM 27% | [3]; at 3.7 µM 47% | [3]; at 11.0 µM 64% | [3]; at 33.0 µM 69% | [3]; at 100.0 µM 68% | [4]; at 1.2 µM -1% | [4]; at 3.7 µM 2% | [4]; at 11.0 µM 7% | [4]; at 33.0 µM 10% | [4]; at 100.0 µM 12% | [5]; at 1.2 µM 2% | [5]; at 3.7 µM 6% | [5]; [17] 20% | [5]; at 11.0 µM 12% | [5]; at 33.0 µM 13% | [5]; [18] 32% | [5]; at 50.0 µM 25% | [5]; at 100.0 µM 14% | [6]; at 1.2 µM 2% | [6]; at 3.7 µM 7% | [6]; [17] 12% | [6]; at 11.0 µM 17% | [6]; at 33.0 µM 20% | [6]; [18] 38% | [6]; at 50.0 µM 24.4% | [6]; at 100.0 µM 16% | [7]; at 1.2 µM 2% | [7]; at 3.7 µM 4% | [7]; at 11.0 µM 7% | [7]; at 33.0 µM 8% | [7]; at 100.0 µM 13% | [8]; [17] 15% | [8]; [18] 30% | [8]; at 50.0 µM 46.2% | [9]; at 1.2 µM -1% | [9]; at 3.7 µM -5% | [9]; at 11.0 µM 8% | [9]; at 33.0 µM 5% | [9]; at 100.0 µM 2% | [10]; [17] 4% | [10]; [18] 18% | [10]; at 50.0 µM 28% | [11]; at 1.2 µM 5% | [11]; at 3.7 µM 11% | [11]; [17] 39% | [11]; at 11.0 µM 19% | [11]; at 33.0 µM 25% | [11]; [18] 56% | [11]; at 50.0 µM 58.8% | [11]; at 100.0 µM 22% | [12]; at 1.2 µM 3% | [12]; at 3.7 µM 7% | [12]; at 11.0 µM 8% | [12]; at 33.0 µM 12% | [12]; at 100.0 µM 12% | [13]; at 1.2 µM 3% | [13]; at 3.7 µM 3% | [13]; at 11.0 µM 6% | [13]; at 33.0 µM 9% | [13]; at 100.0 µM 10% | [14]; at 1.2 µM 2% | [14]; at 3.7 µM 2% | [14]; at 11.0 µM 7% | [14]; at 33.0 µM 11% | [14]; at 100.0 µM 14% | [15]; [17] 29% | [15]; [18] 51% | [15]; at 50.0 µM 31.2% | [16]; at 1.2 µM 9% | [16]; at 3.7 µM 22% | [16]; at 11.0 µM 39% | [16]; at 33.0 µM 46% | [16]; at 100.0 µM 53%
